Screening results as filed in PubChem BioAssay.
LmPK inhibitor: inhibitors of Leishmania mexicana pyruvate kinase; Q27686; purified LmPK, Kinase-Glo ATP luminescence, 1 h; Potency, µM (titrated, usually from 57.5 µM), for the others: top-dose activity change, negative = inhibition, most hits filed as inhibitors; 290,000 compounds, 0.37% hits; AID 1721
Target sequence (Q27686 whole entry, looked up): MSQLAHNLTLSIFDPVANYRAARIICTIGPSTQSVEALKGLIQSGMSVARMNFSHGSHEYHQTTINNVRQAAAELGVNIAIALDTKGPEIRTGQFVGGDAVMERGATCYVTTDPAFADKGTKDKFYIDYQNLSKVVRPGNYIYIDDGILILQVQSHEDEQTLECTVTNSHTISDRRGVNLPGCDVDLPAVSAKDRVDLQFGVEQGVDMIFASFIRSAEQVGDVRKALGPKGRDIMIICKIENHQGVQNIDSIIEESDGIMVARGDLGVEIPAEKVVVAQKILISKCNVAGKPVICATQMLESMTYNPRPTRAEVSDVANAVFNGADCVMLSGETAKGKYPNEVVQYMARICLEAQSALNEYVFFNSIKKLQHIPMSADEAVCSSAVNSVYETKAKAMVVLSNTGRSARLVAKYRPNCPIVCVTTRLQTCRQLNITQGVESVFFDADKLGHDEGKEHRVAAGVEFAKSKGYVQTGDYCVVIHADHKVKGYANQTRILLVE
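0.1 nM LmPK, 0.5 mM PEP, 0.1 mM ADP; 50 mM imidazole pH 7.2, 7 mM MgCl2, 50 mM KCl; 1 h RT. Kinase-Glo luminescence readout, normalized to no-enzyme (full inhibition) and uninhibited wells.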
RE007 growth inh: less growth of the S. pombe RE007 Vpr strain. S. pombe RE007 Vpr strain, BacTiter-Glo ATP luminescence, 24 h. 360,000 compounds, 0.21% hits. Potency, µM (doses to about 92.2 µM), for the others: at the highest dose activity change, negative = less growth, usual class: inhibitors; active = well fitted falling curve with a large enough effect; inconclusive = small, poorly fitted or top-dose-only effect; inactive = no such curve, though single readings can be large or run the other way; note: nearly all actives have a fitted effect of over 50% in size
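Fission yeast RE007 carrying one integrated HIV-1 vpr copy, seeded at OD 0.01 in PMG+AL medium with 23 nL pinned compound. Grown 24 h at 30 degrees; viability read by BacTiter-Glo luminescence after 5 min.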
Tb PYK inh: T. brucei pyruvate kinase inhibition. Q57TT1. TbPYK enzyme, Kinase-Glo Plus ATP luminescence, 45 min. Potency, µM (series often up to 76.8 µM), for the others: at the top dose activity, negative = inhibition, actives largely listed as inhibitors. 410,000 compounds, 0.12% hits. AID 624173; note: nearly all actives have a fitted effect of over 50% in size
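T. brucei PYK with substrate was exposed to pin-transferred compounds across a concentration series, then started with 130 uM ADP (final). After 45 min at room temperature, Kinase-Glo Plus luminescence was read, normalized and curve-fitted.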
Giardia FBPA inh-1: inhibitors of Giardia lamblia fructose-1,6-bisphosphate aldolase | A8B2U2 | purified Giardia FBPA | Potency, µM (top dose mostly 59.6 µM), without a hit: at the top dose activity, negative = inhibition, most hits filed as inhibitors | 290,000 compounds, 0.71% hits | AID 2451; note: nearly all actives have a fitted effect of over 55% in size
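Giardia FBPA (40 nM reagent) was preincubated 10 min at RT with compound (up to 57.5 uM final), then substrate plus GAPDH/TPI/NAD/arsenate coupling system with diaphorase/resazurin was added; resorufin fluorescence (525/598 nm) was read after 20 min.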
Giardia growth: inhibitors of Giardia lamblia growth. shares compounds with Giardia FBPA inh-1. Giardia lamblia trophozoite growth inhibition. Potency, µM (highest dose often 57.5 µM), for inactives: at the top dose activity change, negative = inhibition, actives largely listed as inhibitors. 1,500 compounds, 5% hits. AID 2785;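 note: trophozoites exposed to compound for 48 h at 37 °C; nearly all actives have a fitted effect of over 70% in size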
Mammalian tox: toxic to mammalian cells in Giardia aldolase counter-screen | shares compounds with Giardia FBPA inh-1 | mammalian cell viability counter-screen, qHTS | Potency, µM (series often up to 57.5 µM), without a hit: at the top dose viability change, negative = toxicity, hits mostly inhibitors | 1,500 compounds, 4% hits | AID 2786;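 note: Chinese hamster ovary cells used as mammalian cytotoxicity surrogate; viability measured as cellular ATP by luminescence; compound exposure lasted 48 h before reading; nearly all actives have a fitted effect of over 60% in size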
Giardia FBPA inh-2: confirmation of Giardia fructose-bisphosphate aldolase inhibitors; purified Giardia aldolase enzyme activity, qHTS; 1,500 compounds, 5% hits; shares compounds with Giardia FBPA inh-1; Potency, µM (highest dose often 57.5 µM), for the others: top-dose activity change, negative = inhibition, most hits filed as inhibitors; note: nearly all actives have a fitted effect of over 45% in size
Rabbit aldolase: selectivity test for Giardia aldolase inhibitors: rabbit aldolase; shares compounds with Giardia FBPA inh-1; Rabbit muscle FBPA enzyme inhibition, selectivity counter-screen; Potency, µM (doses to about 57.5 µM), for the others: top-dose activity, negative = inhibition, actives largely listed as inhibitors; 1,500 compounds, 4% hits; AID 2794; note: nearly all actives have a fitted effect of over 60% in size
GAPDH counter: counter-screen for Giardia aldolase inhibitors: GAPDH coupling enzyme. shares compounds with Giardia FBPA inh-1. GAPDH coupling enzyme counterscreen, biochemical, qHTS. Potency, µM (highest dose often 57.5 µM), inactives show top-dose activity change, negative = inhibition, actives largely listed as inhibitors. 1,500 compounds, 6% hits; note: nearly all actives have a fitted effect of over 55% in size
* hit, by the source's call; ? = inconclusive; . = not tested or not shown; [ ] = dose if it differs, or a comment. Most compounds without a hit are left out; they make up all but 0.95% or so of the library. Unless noted, calls come from the whole dose curve; as a rule, active = well fitted curve in the direction sought with a large enough effect; inconclusive = small, poorly fitted or top-dose-only effect, or another doubt; inactive = no such curve, though single readings can be large; an effect the other way counts as inactive or inconclusive. % is set by controls: 0 for no effect and ±100 for the full control effect; potency is the fitted concentration of half-maximal effect.

SMILES	LmPK inhibitor	RE007 growth inh	Tb PYK inh	Giardia FBPA inh-1	Giardia growth	Mammalian tox	Giardia FBPA inh-2	Rabbit aldolase	GAPDH counter
CCN1CCc2c(sc(-n3cccc3)c2C(C)NC(=O)Nc2ccc(C(=O)OC)cc2)C1 (stereo not given)	.	.	4%	.	.	.	.	.	.
CN1CCC(NCCC(c2ccc(F)cc2)c2ccc(Cl)cc2)CC1 (stereo not given)	-2%	22%	17%	14µM*	?	20µM*	7%	8%	-3%
COc1ccc(CN2CCN(Cc3cccc(F)c3)CC2)cc1OC	-1%	-15%	4%	?	.	.	.	.	.
Fc1cccc(F)c1CN1CCN(c2ccc(Cl)cc2)CC1	2%	16%	0%	0%	.	.	.	.	.
CCOc1ccccc1C(=O)N(Cc1cccs1)c1ccc(Cl)cc1	.	.	-5%	.	.	.	.	.	.
CCOC(=O)c1c(NC(=O)CC)sc2c1CCN(Cc1ccccc1)C2	3%	-12%	0%	11µM*	?	-17%	5%	11%	-9%
O=C(O)c1ccc(/C=N/Nc2ccc(Cl)nn2)cc1	-1%	-3%	-10%	25µM*	?	4%	-15%	-15%	?
COC(=O)Nc1sc2c(c1C(N)=O)CCC(C)C2 (stereo not given)	0%	9%	-22%	8.9µM*	-14%[38.3 µM]	8%	?	?	?
CCN1CCN(c2cc(-c3ccc(F)cc3)c3c(n2)CCCCCC3)CC1	.	.	-6%	.	.	.	.	.	.
CCOc1ccccc1CNC(=O)CCn1ccc2cc(S(=O)(=O)N3CCC(C)CC3)ccc21	.	.	-8%	.	.	.	.	.	.
C=CCNC(=S)N1CCN(Cc2ccccc2)CC1	-4%	-19%	40%	18µM*	-12%[10.4 µM]	11%	12%	13%	7%
CCC(=O)NC(c1cccs1)c1cc([N+](=O)[O-])c2cccnc2c1O (stereo not given)	1%	?	0%	?	.	.	.	.	.
COc1cccc(CNC(=O)CCc2cn(Cc3ccccc3Cl)c3ccccc23)c1	.	.	3%	.	.	.	.	.	.
Cn1ccnc1SC(C(=O)O)c1ccccc1 (stereo not given)	-4%	-1%	2%	14µM*	?	20%	5%	6%	3%
CC(=O)N1CCN(C(=S)NC(=O)c2ccc(S(=O)(=O)N3CCOCC3)cc2)CC1	7%	-1%	-10%	14µM*	-7%[10.4 µM]	3%	9%	11%	5%
N#Cc1ccccc1NC(=S)NC(=O)c1cccs1	-5%	-21%	-12%	10µM*	?	-13%	?	?	?
CN(C)CCCNCC(=O)c1c(-c2ccccc2)n(C)c2ccccc12	-11%	-6%	2%	14µM*	9%	-3%	3%	-1%	5%
COc1ccccc1CN1CCN(C(=O)COc2cccc(C)c2)CC1	-6%	21%	9%	?	.	.	.	.	.
CCc1nnc2c(N3CCN(c4cc(Cl)ccc4C)CC3)nc3ccccc3n12	.	.	-1%[15.4 µM]	.	.	.	.	.	.
Cc1cc(S(=O)(=O)n2ccnc2C(C)C)cc([N+](=O)[O-])c1C	.	.	-1%	.	.	.	.	.	.
CC(=O)NNc1cccc(Cl)n1	-3%	-11%	4%	-1%	.	.	.	.	.
C=CCc1cc(OC)ccc1OCCN1CC(C)OC(C)C1 (stereo not given)	-4%	-14%	-10%	?	.	.	.	.	.
